# Laboratory results published in PubChem BioAssay (NCATS).
# Where “and” joins values, the source holds several entries; their conditions need not be identical. Identical values can stand only once. Calls of active or inactive are those of the source. Entries that show only a call come without a potency. Calls follow the shape of the dose curve; as a rule, active = well fitted cell-killing curve with a large enough effect; inconclusive = small, poorly fitted or top-dose-only effect; inactive = flat fitted curve, though single readings scatter.
# Test: Cell Viability - LYMP1-003 - Assay at 24 hr (AID 963)
# Conditions: LYMP1-003 lymphoblastoid cell viability; series mostly up to 92.2 µM
# Excerpt: NIH Chemical Genomics Center [NCGC]
# NIH Molecular Libraries Screening Centers Network [MLSCN]
# National Institutes of Environmental Health Sciences [NIEHS]
# National Toxicology Program [NTP]
# We have developed a 1536-well cell-based assay for quantitative high throughput screening (qHTS) against a number of cell lines to determine in vitro cytotoxicity of small molecules. This particular assay uses a human lymphoblastoid cell line (LYMP1-003) purchased from Coriell Institute for Medical Research.
# NCGC Assay Protocol Summary:
# The CellTiter-Glo luminescent cell viability assay (Promega) is a homogeneous method to measure the number of viable cells in culture. The end point readout of this assay is based on quantitation of intracellular ATP, an indicator of metabolic activity, using the luciferase reaction. Luciferase catalyzes the oxidation of beetle Luciferin to oxyluciferin and light in the presence of ATP. The luminescent signal is proportional to amount of ATP present.
# Using the CellTiter-Glo luminescent cell viability assay, the amount of cellular ATP was measured in the lymphoblastoid cell line with complete culture medium following compound treatment for 24 hours. The assay was performed in opaque white Kalypsys 1536-well plates. In the screen, tetraoctylammonium bromide was used as positive control. Library compounds were measured for their ability to cause acute toxicity in the cell line, as reflected by a decrease in intracellular ATP levels, in a concentration-dependent manner. […] AC50 values were determined from concentration-response data modeled with the standard Hill equation.
# qHTS protocol for CellTiter Glo lymphoblastoid cellular assay
# [Step] [Parameter] [Value] [Description]
# 1. Reagent; 5 uL; 2500 lymphoblastoid cells/well
# 2. Time; 5 hr; 37 C incubation
# 4. Controls; 23 nL; Tetraoctylammonium bromide 6.4pM to 92 uM
# 5. Time; 24 hr; 37 C incubation
# 6. Reagent; 5 uL; CellTiter Glo reagent
# 7. Time; 30 min; Room Temperature
# 8. Detection; Luminescence; Viewlux plate reader
# Keywords: cell viability, cytotoxicity, lymphoblastoid cell line, luminescence, NTPHTS, NTPHTS_NCGC, NIEHS, DSSTox, MLSMR, MLSCN, NIH Roadmap, qHTS, NCGC
# Potency is read from the fitted curve at half-maximal effect.
row,SMILES,Potency
1,CC(=O)[O-].CC(=O)[O-].O.O.[Cd+2],inactive
2,c1ccc2cc3c(cc2c1)-c1cccc2cccc-3c12,inactive
3,CN(C)c1ccc(N=O)cc1,7.94 µM (active)
4,CC(C)CC(C)Nc1ccc(Nc2ccccc2)cc1 (stereo not given),50.1 µM (active)
5,O=Nc1ccc(Nc2ccccc2)cc1,10 µM (active)
6,C[C@@H]1CC[C@@]2(OC1)O[C@H]1[C@@H](O)[C@H]3[C@@H]4CC[C@H]5C[C@@H](O[C@@H]6O[C@H](CO)[C@H](O[C@@H]7O[C@H](CO)[C@@H](O)[C@H](O[C@@H]8OC[C@@H](O)[C@H](O)[C@H]8O)[C@H]7O[C@@H]7O[C@H](CO)[C@@H](O)[C@H](O[C@@H]8O[C@H](CO)[C@@H](O)[C@H](O)[C@H]8O)[C@H]7O)[C@H](O)[C@H]6O)[C@H](O)C[C@]5(C)[C@H]4CC[C@]3(C)[C@H]1[C@@H]2C,7.94 µM (active)
7,C#CCO,inactive
8,CCCCCCCCn1sccc1=O,25.1 µM (active)
9,O=C1C2(Cl)C3(Cl)C4(Cl)C(Cl)(Cl)C5(Cl)C3(Cl)C1(Cl)C5(Cl)C24Cl (stereo not given),31.6 µM (active) and 50.1 µM (active)
10,N#CSCSC#N,25.1 µM (active)
11,C=CC(=O)OCC(CO)(COC(=O)C=C)COC(=O)C=C,6.31 µM (active)
12,Nc1ccccc1C(=O)OCCc1ccccc1,inactive
13,CC/C(=C(\c1ccccc1)c1ccc(OCCN(C)C)cc1)c1ccc(O)cc1,50.1 µM (active)
14,COP(=O)(OC)O/C(=C\Cl)c1cc(Cl)c(Cl)cc1Cl,inactive
15,C(=NC1CCCCC1)=NC1CCCCC1,inactive
16,N#CC(Cl)Cl,inactive
17,[CH3][Hg][Cl],50.1 µM (active)
18,O=[N+]([O-])C(Br)Br,inactive
19,O=C(CCl)c1ccccc1,inactive
20,O=[N+]([O-])c1cc(C(F)(F)F)cc([N+](=O)[O-])c1Cl,inactive
21,OC(c1ccc(Cl)cc1)(c1ccc(Cl)cc1)C(Cl)(Cl)Cl,inactive
22,FC(F)(F)c1ccc(Cl)cc1,inactive
23,ClC1=C(Cl)C2(Cl)C3C(Cl)C(Cl)CC3C1(Cl)C2(Cl)Cl (stereo not given),inactive
24,Oc1c(Br)c(Br)c(Br)c(Br)c1Br,inactive
25,O=C(O)C1C(C(=O)O)C2(Cl)C(Cl)=C(Cl)C1(Cl)C2(Cl)Cl (stereo not given),inactive
